From PubChem BioAssay
Avidin fluor = green autofluorescence of compounds with avidin beads – biophysical, 488/530 nm, flow cytometry, artefact control, profiling panel. compound fluorescence 488/530 nm; stronger effect = higher value. fluorescence (KMESF) at 10 µM. 0.38% of 220,000 active. AID 1775, 2009; in the data active means fluorescence above about 47
RGS4-Gao reg = modulators of RGS4 binding to Galphao, primary screen, biochemical, multiplexed bead flow cytometry; Guanine nucleotide-binding protein G(o) subunit alpha (Homo sapiens), P09471; actives lie on both sides; binding response (% of control), % at 10 µM; 0.33% of 220,000 active; in the data active means binding response below about 49% or above about 150%; inactive means in between;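 further: fluorescent Galphao activated with aluminum fluoride binding bead-coupled RGS4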
Target sequence (P09471 whole entry, looked up): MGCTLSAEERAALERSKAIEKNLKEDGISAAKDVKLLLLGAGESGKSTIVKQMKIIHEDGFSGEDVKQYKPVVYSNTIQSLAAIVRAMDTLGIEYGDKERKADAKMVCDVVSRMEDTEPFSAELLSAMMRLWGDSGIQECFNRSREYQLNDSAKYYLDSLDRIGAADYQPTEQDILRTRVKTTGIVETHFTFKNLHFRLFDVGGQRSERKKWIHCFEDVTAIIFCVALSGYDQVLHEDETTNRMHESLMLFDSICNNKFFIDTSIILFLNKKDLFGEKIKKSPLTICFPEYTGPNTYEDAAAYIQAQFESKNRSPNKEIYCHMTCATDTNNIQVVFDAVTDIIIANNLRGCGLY
GSH bead fluor = compound fluorescence on glutathione beads, profiling panel, artefact control, biophysical, 488/530 nm, flow cytometry. GSH beads flow cytometry, compound fluorescence 488/530 nm; stronger effect = higher value. fluorescence (KMESF) at 10 µM. 0.25% of 190,000 active. AID 1776, 2009; in the data active means fluorescence above about 89;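 further: glutathione beads carrying GST-tagged Bcl family fusion proteins plus one bare bead set; values are compound well signal with DMSO vehicle wells as background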
RGS16-Gao HTS = modulators of RGS16 binding to Galphao, primary screen, biochemical, human proteins, multiplexed bead flow cytometry. Regulator of G-protein signaling 16 (Homo sapiens) + Guanine nucleotide-binding protein …. bead-based flow cytometry RGS16-Galphao binding, fluorescence; actives lie on both sides. binding response (% of control), % at 10 µM. 0.38% of 220,000 active. AID 1441, 2008;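 further: Galphao activated by GDP with aluminum fluoride before binding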
RGS8-Gao = RGS8-Galphao binding modulators, primary screen, biochemical, multiplexed bead flow cytometry; Guanine nucleotide-binding protein G(o) subunit alpha (Homo sapiens), P09471; actives lie on both sides; response (percent of control binding), % at 10 µM; 0.34% of 220,000 active; AID 1423, 2008; in the data active means response below about 60% or above about 140%; inactive means in between;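 further: Galphao activated as the GDP aluminium fluoride complex binding bead-coupled RGS8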
RGS7-Gao = RGS7-Galphao binding modulators, primary screen, biochemical, multiplexed bead flow cytometry. actives lie on both sides. binding response (% of control), % at 10 µM. 0.35% of 220,000 active. Guanine nucleotide-binding protein G(o) subunit alpha (Homo sapiens), P09471; in the data active means binding response below about 49% or above about 150%; inconclusive means no clear call, values can overlap the other calls; inactive means in between;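 further: fluorescent Galphao held in activated GDP-AlF4 state binding bead-coupled RGS7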
RGS-Gao = modulators of RGS–Galpha-o binding, primary screen, biochemical, multiplexed beads, flow cytometry, RGS4/7/8/16/19 | shares compounds with RGS16-Gao HTS | 99% of 1,600 active | multiplexed bead flow cytometry | RGS4–Galpha-o binding response, % at 10 µM;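 further: fluorescently labeled Galpha-o bound to GDP with aluminium fluoride binding biotinylated RGS beads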
Target sequence (P09471 whole entry, looked up): as above
Target sequence (P49798 whole entry, looked up): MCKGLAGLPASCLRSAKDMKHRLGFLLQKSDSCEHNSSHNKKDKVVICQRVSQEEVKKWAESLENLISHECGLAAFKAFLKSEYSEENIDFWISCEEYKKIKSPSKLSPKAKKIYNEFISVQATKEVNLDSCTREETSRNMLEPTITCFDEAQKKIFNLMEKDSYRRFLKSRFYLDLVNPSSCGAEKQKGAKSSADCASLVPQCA
Avidin counter = disruption of biotin probe capture by avidin, counter-screen for RGS protein interaction modulators, biochemical, flow cytometry, bead-based. inhibition, % at 10 µM. shares compounds with RGS16-Gao HTS. 1,700 tested, under 10 active. streptavidin beads, fluorescein-biotin binding;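 active means inhibition above 50%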;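 further: median green fluorescence of gated singlet beads compared with DMSO control wells; 0% = DMSO wells and 100% = complete loss of bead fluorescence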
RGS8-Gao confirm = RGS8-Galphao binding modulators, confirmation, biochemical, multiplexed bead flow cytometry, single concentration | shares compounds with RGS16-Gao HTS | bead-based flow cytometry RGS8-Galphao binding, fluorescence; actives lie on both sides | binding response (% of control), % at 10 µM | 3% of 1,700 active | AID 1836, 2009; in the data active means binding response below about 72% or above about 130%; inactive means in between;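 further: Galphao activated as GDP AlF4 complex before binding bead RGS8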
RGS7-Gao confirm = RGS7-Galphao binding modulators, confirmation, biochemical, multiplexed bead flow cytometry, single concentration; 7.8% of 1,700 active; shares compounds with RGS16-Gao HTS; AID 1837, 2009; response (percent of control binding), % at 10 µM; bead-based flow cytometry RGS7-Galphao binding; actives lie on both sides; in the data active means response below about 75% or above about 130%; inactive means in between;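 further: fluorescent Galphao activated with GDP and aluminum fluoride binding bead-coupled RGS7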
RGS16-Gao single = modulators of RGS16-Galphao protein binding, confirmation, biochemical, single concentration, multiplexed bead flow cytometry; shares compounds with RGS16-Gao HTS; bead-based flow cytometry; actives lie on both sides; response (% of control binding), % at 10 µM; 4% of 1,700 active; AID 1838, 2009; in the data active means response below about 74% or above about 130%; inactive means in between;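 further: Galphao activated as the GDP aluminium fluoride complex binding bead-coupled RGS16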
RGS4-Gao confirm = modulators of RGS4-Galphao protein binding, confirmation, biochemical, single concentration, multiplexed bead flow cytometry | shares compounds with RGS16-Gao HTS | actives lie on both sides | binding response (% of control), % at 10 µM | 4% of 1,700 active | AID 1840, 2009; in the data active means binding response below about 74% or above about 130%; inactive means in between
RGS19-Gao single = regulators of RGS19-Galphao binding, confirmation, biochemical, single point, multiplexed bead flow cytometry. shares compounds with RGS16-Gao HTS. response (percent of control binding), % at 10 µM. bead-based flow cytometry RGS19-Galphao binding; actives lie on both sides. AID 1841, 2009. 5% of 1,700 active; in the data active means response below about 50% or above about 160%; inactive means in between;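 further: 100% = no compound control and 0% = blank background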
Numbers without * were called inactive; i = inactive; ? = inconclusive; . = no result shown; [ ] = dose if it differs, or a comment. The list is not random: actives were taken first. Their share in the collection is about 1.2%. Unless noted, how the calls were made is not given here.

SMILES | Avidin fluor | RGS4-Gao reg | GSH bead fluor | RGS16-Gao HTS | RGS8-Gao | RGS7-Gao | RGS-Gao | Avidin counter | RGS8-Gao confirm | RGS7-Gao confirm | RGS16-Gao single | RGS4-Gao confirm | RGS19-Gao single
CCCCn1c(SCC(=O)N2CCC(C)CC2)nc2cc(S(N)(=O)=O)ccc21 | 13 | 103 | 8 | 107 | 107 | 102 | . | . | . | . | . | . | .
O=C(Nc1ccc(Nc2ccncc2)cc1)c1ccc(Nc2ccnc3ccc([N+](=O)[O-])cc23)cc1 | -1 | 24* | . | 36 | 59* | ? | . | -1 | 104 | 88 | 99 | 90 | 87
CCC(OC(=O)c1cc2sccc2n1C)C(=O)NCC1CCCO1 (stereo not given) | 47* | 190*[activator] | 43 | 203*[activator] | 107 | 161*[activator] | . | -1 | 101 | 95 | 99 | 99 | 106
CCOC(CNC(=O)c1cccn2c(=O)c3cc(Cl)ccc3nc12)OCC | 4 | 52 | 18 | 54 | 71 | 48* | 52* | 0 | 101 | 99 | 102 | 98 | 106
CCc1nnc(NC(=O)CCc2ccc(C)o2)s1 | 8 | 170*[activator] | 42 | 165 | 151*[activator] | 158*[activator] | . | 1 | 100 | 105 | 103 | 102 | 101
Cc1cc(F)ccc1NCc1cc2c(cc1[N+](=O)[O-])OCO2 | 2 | 84 | 63 | -41* | 89 | 88 | 84* | 1 | 88 | 85 | 87 | 88 | 95
Cc1ccc(OCCNS(=O)(=O)c2cccs2)cc1 | 8 | 159*[activator] | 30 | 157 | 126 | 154*[activator] | . | -2 | 96 | 96 | 91 | 93 | 81
Cc1cccc(Nc2cnn(C34CC5CC(CC(CC(=O)O)(C5)C3)C4)c(=O)c2Cl)c1 | 6 | 102 | 30 | 103 | 105 | 101 | . | . | . | . | . | . | .
CCCCCCc1cc2cc(-c3nnc(-c4ccccc4O)o3)c(=O)oc2cc1O | 26 | 111 | 26 | 111 | 100 | 109 | . | . | . | . | . | . | .
Cc1cc(C)nc(/N=C2\NC(=O)CC3C(=O)NCCN23)n1 (stereo not given) | 4 | 21* | 24 | 10* | 13* | 12* | . | 0 | 105 | 95 | 101 | 102 | 79
CC(C)OCC(O)CS(=O)(=O)Cc1ccccc1 (stereo not given) | 8 | 68 | 9 | -90* | 73 | 79 | 68* | 1 | 99 | 103 | 102 | 102 | 90
CN1CCN(NC(=O)CN2C(=O)S/C(=C\c3c(Cl)cccc3Cl)C2=O)CC1 | 9 | 101 | 24 | 112 | 102 | 104 | . | . | . | . | . | . | .
CCc1nc(SCC(=O)c2ccc3c(c2)OCCO3)c2ccccc2n1 | 15 | 120 | 25 | 242 | 142*[activator] | 111 | 120* | -1 | 105 | 106 | 105 | 105 | 97
Cc1ccc(N2CN=c3s/c(=C\c4ccccn4)c(=O)n3C2)cc1 | 18 | 51 | 23 | 53 | 60* | 48* | 51* | -1 | 97 | 92 | 95 | 95 | 110
COCC(=O)N(Cc1nc2sc(C)c(C)c2c(=O)[nH]1)C1CCCCC1 | 7 | 106 | . | 104 | 103 | ? | . | . | . | . | . | . | .
CCOc1ccc2c(c1)n(CO)c(=S)n2CO | 104* | 112 | 25 | 104 | 100 | 176*[activator] | 112* | 0 | 91 | 79 | 93 | 90 | 110
Cc1nc(NC(=O)COC(=O)C2=NNC(=O)CC2)c(Cl)cc1Cl | 13 | 98 | 13 | 99 | 100 | 97 | . | . | . | . | . | . | .
CC1CN(S(=O)(=O)c2ccc(C(=O)Nc3nnc(-c4ccccn4)o3)cc2)CC(C)O1 (stereo not given) | -2 | 15* | 11 | 9.5* | 12* | -18* | . | -2 | 101 | 101 | 100 | 100 | 114
CCC(=O)Nc1nc2ccc(NC(=O)c3cc(OC)c(OC)c(OC)c3)cc2s1 | 13 | 104 | 11 | 106 | 103 | 114 | . | . | . | . | . | . | .
O=C1NCC(O)=C1C=NC12CC3CC(CC(C3)C1)C2 | 13 | 102 | 30 | 106 | 107 | 100 | . | 1 | 101 | 100 | 100 | 100 | 91
Cc1c(Cl)cccc1NC(=S)NC(=O)CCN1C(=O)c2ccccc2C1=O | 0 | 49* | 5 | 61 | 62 | 47* | . | 0 | 108 | 104 | 111 | 106 | 106
Cn1c2c(c(=O)n(C)c1=O)C(c1ccc(Cl)cc1)C(C#N)=C(N)O2 (stereo not given) | 7 | 102 | 11 | 89 | 95 | 99 | . | . | . | . | . | . | .
O=C(CSc1nc(Cc2ccccc2)nc2ccccc12)c1ccc2c(c1)OCCO2 | 9 | 98 | 46 | 96 | 99 | 102 | . | . | . | . | . | . | .
OCCCN1CCN(CCCOc2ccccc2-c2ccccc2)CC1 | 13 | 107 | 6 | 179*[activator] | 116 | 110 | 107* | 1 | 102 | 103 | 104 | 104 | 95
